{"source": "PubChem BioAssay", "note": "The source made the active and inactive calls. Rule as the data show it, unless noted: active = inhibition above about 30%; inactive = the rest."}
{"test": "yeast transport mutant growth inhibition pilot in 384-well plates, post-Golgi transport modulator project (AID 636; in the data active = inhibition above about 31%)", "settings": "absorbance 615 nm, about 18 h, stronger effect = higher value"}
{"smiles": "FC(F)(F)c1cccc(N2CCN(c3nnnn3-c3ccccc3)CC2)c1", "inhibition": "-5.84% (inactive)"}
{"smiles": "COC(=O)c1cc2oc(C)cc2n1CC(=O)Nc1ccc(C)c(C)c1", "inhibition": "0.51% (inactive)"}
{"smiles": "Cc1cc2oc(=O)cc(C)c2c(=O)o1", "inhibition": "2.5% (inactive)"}
{"smiles": "CC(Oc1ccc(Cl)cc1Cl)C(=O)Nc1ncccn1", "note": "(stereo not given)", "inhibition": "-1.17% (inactive)"}
{"smiles": "CC(C(=O)NCCCN1CCOCC1)n1cccc1C(=O)c1ccccc1", "note": "(stereo not given)", "inhibition": "-2.37% (inactive)"}
{"smiles": "CC(C)(C)NCc1cc2ccccc2[nH]c1=O", "inhibition": "-9.05% (inactive)"}
{"smiles": "Cc1ccc(-c2noc(-c3ccccc3C(=O)NCC3CCCO3)n2)cc1", "note": "(stereo not given)", "inhibition": "-0.13% (inactive)"}
{"smiles": "Cc1cc(Nc2ccc(C(=O)O)cc2)n2nc(C)nc2n1", "inhibition": "-4.67% (inactive)"}
{"smiles": "O=C(CSc1nnnn1C1CCCCC1)N1CCc2ccccc21", "inhibition": "-3.87% (inactive)"}
{"smiles": "Cc1cc(C)c2c(n1)nn1c(N3CCN(c4cccc(Cl)c4)CC3)cc(C)nc21", "inhibition": "-5.68% (inactive)"}
{"smiles": "CC(=O)NC(Cc1cc(C)ccc1C)C(=O)N1CCN(C(=O)Nc2ccc(C(C)=O)cc2)CC1", "note": "(stereo not given)", "inhibition": "-4.62% (inactive)"}
{"smiles": "Cc1nnc(SCCn2c(N3CC(C)CC(C)C3)nc3c2c(=O)n(C)c(=O)n3C)s1", "note": "(stereo not given)", "inhibition": "0.26% (inactive)"}
{"smiles": "CC(C)CCNC(=O)NC(=O)CN1C(=O)NC2(CCCCC2)C1=O", "inhibition": "1.32% (inactive)"}
{"smiles": "COc1ccc(C(=O)Nc2cccc(-c3nc4ncccc4o3)c2C)cc1OC", "inhibition": "3.42% (inactive)"}
{"smiles": "Cc1ccc(S(=O)(=O)NCC2CCC(C(=O)NCCCN3CCOCC3)CC2)cc1", "note": "(stereo not given)", "inhibition": "-0.53% (inactive)"}
{"smiles": "Cc1ccc(NC(=O)CSc2nnc(-c3ccncc3)n2C)cc1C", "inhibition": "1.08% (inactive)"}
{"smiles": "O=C(OCC#CCSc1nnc(-c2ccncc2)o1)c1cccs1", "inhibition": "-4.67% (inactive)"}
{"smiles": "O=C(NCc1cccnc1)C1c2ccccc2C(=O)N1Cc1ccco1", "note": "(stereo not given)", "inhibition": "-1.56% (inactive)"}
{"smiles": "CCc1nnc(NC(=O)CSc2nnc3scc(-c4ccc(C)cc4)n23)s1", "inhibition": "-3.15% (inactive)"}
{"smiles": "CC(C)(C)C(=O)Oc1cc(N)n(S(=O)(=O)c2ccccc2)n1", "inhibition": "0.53% (inactive)"}
{"smiles": "Cc1cnc(NC(=O)CSc2nc3ccccc3c(=O)[nH]2)s1", "inhibition": "-3.07% (inactive)"}
{"smiles": "O=C(CCN1C(=O)c2ccccc2C1=O)OCN1C(=O)c2ccccc2C1=O", "inhibition": "6.8% (inactive)"}
{"smiles": "CCOC(=O)CNC(=O)c1c(C)nn(-c2ccccc2)c1Cl", "inhibition": "-2.63% (inactive)"}
{"smiles": "COc1ccc(NC(=O)CN2CCN(CC(=O)Nc3cc(OC)cc(OC)c3)CC2)cc1", "inhibition": "-3.77% (inactive)"}
{"smiles": "CCCn1nc(NS(=O)(=O)c2ccccc2)c2cc3ccccc3nc21", "inhibition": "-1.84% (inactive)"}
{"smiles": "CCOC(=O)C1=C(C)NC(C)=C(C(=O)OCC)C1c1cc(N)ccc1OC(F)F", "inhibition": "0.91% (inactive)"}
{"smiles": "CC1=C(C(=O)OCc2ccccc2)C(c2ccc(C)o2)C2=C(CCCC2=O)N1", "note": "(stereo not given)", "inhibition": "-6.89% (inactive)"}
{"smiles": "O=C(Nc1ccccc1-c1ccccc1)NC1CCN(CC(=O)N2CCOCC2)CC1", "inhibition": "-2.34% (inactive)"}
{"smiles": "CCN(C1CCCCC1)S(=O)(=O)c1ccc(OC)c(C)c1", "inhibition": "-7.92% (inactive)"}
{"smiles": "Cc1ccccc1N(C)S(=O)(=O)c1ccc2[nH]cc(C(=O)NCC3CCCO3)c(=O)c2c1", "note": "(stereo not given)", "inhibition": "-4.61% (inactive)"}
{"smiles": "COc1ccc(N2C(=O)CC(N3CCN(c4ccccc4F)CC3)C2=O)cc1", "note": "(stereo not given)", "inhibition": "-1.07% (inactive)"}
{"smiles": "COc1cc(OC)cc(-n2nnnc2SCC(=O)N2CCCC2)c1", "inhibition": "-2.11% (inactive)"}
{"smiles": "O=C(O)c1cc(Cl)c(Cl)cc1C(=O)N1CCCC1", "inhibition": "-1.79% (inactive)"}
{"smiles": "Nn1c(CSc2nc3ccccc3o2)nnc1CSc1nc2ccccc2o1", "inhibition": "-4.4% (inactive)"}
{"smiles": "CN=C1CC(C)(C)CC(=O)/C1=C(/O)CCC(=O)NC", "inhibition": "-2.63% (inactive)"}
{"smiles": "CCOC(=O)c1ccc(NC(=O)c2ccc(NS(C)(=O)=O)cc2)cc1", "inhibition": "-0.8% (inactive)"}
{"smiles": "CCN(CC)CCCN(Cc1cc2cc(OC)ccc2[nH]c1=O)C(=O)Nc1ccccc1", "inhibition": "-5.73% (inactive)"}
{"smiles": "O=C(COC(=O)CCC(=O)c1cccs1)NCc1ccco1", "inhibition": "-3.59% (inactive)"}
{"smiles": "O=C(Cn1cnc2ccccc2c1=O)NCCC(=O)N1CCN(Cc2ccccc2)CC1", "inhibition": "0.52% (inactive)"}
{"smiles": "CC(C)C(c1nnnn1CC1CCCO1)N1CCN(Cc2ccc3c(c2)OCO3)CC1", "note": "(stereo not given)", "inhibition": "-6.44% (inactive)"}
{"test": "growth suppression of yeast trafficking mutant, preliminary HTS, modulators of trafficking downstream of Golgi apparatus project, 1536-format plate, OD 615 nm (AID 637)", "settings": "yeast transport mutant growth, absorbance 615 nm, 18 h; stronger effect = higher value"}
{"smiles": "FC(F)(F)c1cccc(N2CCN(c3nnnn3-c3ccccc3)CC2)c1", "inhibition": "-2.22% (inactive)"}
{"smiles": "COC(=O)c1cc2oc(C)cc2n1CC(=O)Nc1ccc(C)c(C)c1", "inhibition": "-7% (inactive)"}
{"smiles": "Cc1cc2oc(=O)cc(C)c2c(=O)o1", "inhibition": "-3.83% (inactive)"}
{"smiles": "CC(Oc1ccc(Cl)cc1Cl)C(=O)Nc1ncccn1", "note": "(stereo not given)", "inhibition": "-11% (inactive)"}
{"smiles": "CC(C(=O)NCCCN1CCOCC1)n1cccc1C(=O)c1ccccc1", "note": "(stereo not given)", "inhibition": "0% (inactive)"}
{"smiles": "CC(C)(C)NCc1cc2ccccc2[nH]c1=O", "inhibition": "-2.5% (inactive)"}
{"smiles": "Cc1ccc(-c2noc(-c3ccccc3C(=O)NCC3CCCO3)n2)cc1", "note": "(stereo not given)", "inhibition": "-3.97% (inactive)"}
{"smiles": "Cc1cc(Nc2ccc(C(=O)O)cc2)n2nc(C)nc2n1", "inhibition": "4.92% (inactive)"}
{"smiles": "O=C(CSc1nnnn1C1CCCCC1)N1CCc2ccccc21", "inhibition": "-2.79% (inactive)"}
{"smiles": "Cc1cc(C)c2c(n1)nn1c(N3CCN(c4cccc(Cl)c4)CC3)cc(C)nc21", "inhibition": "3.65% (inactive)"}
{"smiles": "CC(=O)NC(Cc1cc(C)ccc1C)C(=O)N1CCN(C(=O)Nc2ccc(C(C)=O)cc2)CC1", "note": "(stereo not given)", "inhibition": "-11.3% (inactive)"}
{"smiles": "Cc1nnc(SCCn2c(N3CC(C)CC(C)C3)nc3c2c(=O)n(C)c(=O)n3C)s1", "note": "(stereo not given)", "inhibition": "24.7% (inactive)"}
{"smiles": "CC(C)CCNC(=O)NC(=O)CN1C(=O)NC2(CCCCC2)C1=O", "inhibition": "10.9% (inactive)"}
{"smiles": "COc1ccc(C(=O)Nc2cccc(-c3nc4ncccc4o3)c2C)cc1OC", "inhibition": "-3.97% (inactive)"}
{"smiles": "Cc1ccc(S(=O)(=O)NCC2CCC(C(=O)NCCCN3CCOCC3)CC2)cc1", "note": "(stereo not given)", "inhibition": "24.9% (inactive)"}
{"smiles": "Cc1ccc(NC(=O)CSc2nnc(-c3ccncc3)n2C)cc1C", "inhibition": "25.9% (inactive)"}
{"smiles": "O=C(OCC#CCSc1nnc(-c2ccncc2)o1)c1cccs1", "inhibition": "1.43% (inactive)"}
{"smiles": "O=C(NCc1cccnc1)C1c2ccccc2C(=O)N1Cc1ccco1", "note": "(stereo not given)", "inhibition": "-3.65% (inactive)"}
{"smiles": "CCc1nnc(NC(=O)CSc2nnc3scc(-c4ccc(C)cc4)n23)s1", "inhibition": "-1.27% (inactive)"}
{"smiles": "CC(C)(C)C(=O)Oc1cc(N)n(S(=O)(=O)c2ccccc2)n1", "inhibition": "-5.27% (inactive)"}
{"smiles": "Cc1cnc(NC(=O)CSc2nc3ccccc3c(=O)[nH]2)s1", "inhibition": "-6.19% (inactive)"}
{"smiles": "O=C(CCN1C(=O)c2ccccc2C1=O)OCN1C(=O)c2ccccc2C1=O", "inhibition": "-3.17% (inactive)"}
{"smiles": "CCOC(=O)CNC(=O)c1c(C)nn(-c2ccccc2)c1Cl", "inhibition": "-7.27% (inactive)"}
{"smiles": "COc1ccc(NC(=O)CN2CCN(CC(=O)Nc3cc(OC)cc(OC)c3)CC2)cc1", "inhibition": "0.66% (inactive)"}
{"smiles": "CCCn1nc(NS(=O)(=O)c2ccccc2)c2cc3ccccc3nc21", "inhibition": "5.45% (inactive)"}
{"smiles": "CCOC(=O)C1=C(C)NC(C)=C(C(=O)OCC)C1c1cc(N)ccc1OC(F)F", "inhibition": "-7.21% (inactive)"}
{"smiles": "CC1=C(C(=O)OCc2ccccc2)C(c2ccc(C)o2)C2=C(CCCC2=O)N1", "note": "(stereo not given)", "inhibition": "6.07% (inactive)"}
{"smiles": "O=C(Nc1ccccc1-c1ccccc1)NC1CCN(CC(=O)N2CCOCC2)CC1", "inhibition": "-3.11% (inactive)"}
{"smiles": "CCN(C1CCCCC1)S(=O)(=O)c1ccc(OC)c(C)c1", "inhibition": "-13% (inactive)"}
{"smiles": "Cc1ccccc1N(C)S(=O)(=O)c1ccc2[nH]cc(C(=O)NCC3CCCO3)c(=O)c2c1", "note": "(stereo not given)", "inhibition": "0.17% (inactive)"}
{"smiles": "COc1ccc(N2C(=O)CC(N3CCN(c4ccccc4F)CC3)C2=O)cc1", "note": "(stereo not given)", "inhibition": "2.26% (inactive)"}
{"smiles": "COc1cc(OC)cc(-n2nnnc2SCC(=O)N2CCCC2)c1", "inhibition": "0.36% (inactive)"}
{"smiles": "O=C(O)c1cc(Cl)c(Cl)cc1C(=O)N1CCCC1", "inhibition": "-1.17% (inactive)"}
{"smiles": "Nn1c(CSc2nc3ccccc3o2)nnc1CSc1nc2ccccc2o1", "inhibition": "-1.8% (inactive)"}
{"smiles": "CN=C1CC(C)(C)CC(=O)/C1=C(/O)CCC(=O)NC", "inhibition": "-3.97% (inactive)"}
{"smiles": "CCOC(=O)c1ccc(NC(=O)c2ccc(NS(C)(=O)=O)cc2)cc1", "inhibition": "-4.92% (inactive)"}
{"smiles": "CCN(CC)CCCN(Cc1cc2cc(OC)ccc2[nH]c1=O)C(=O)Nc1ccccc1", "inhibition": "-1.97% (inactive)"}
{"smiles": "O=C(COC(=O)CCC(=O)c1cccs1)NCc1ccco1", "inhibition": "-1.5% (inactive)"}
{"smiles": "O=C(Cn1cnc2ccccc2c1=O)NCCC(=O)N1CCN(Cc2ccccc2)CC1", "inhibition": "0.98% (inactive)"}
{"smiles": "CC(C)C(c1nnnn1CC1CCCO1)N1CCN(Cc2ccc3c(c2)OCO3)CC1", "note": "(stereo not given)", "inhibition": "-3.97% (inactive)"}
